# Screening data as filed in PubChem BioAssay.
# PREPL inh – human PREPL enzyme inhibition; Q4J6C6; recombinant PREPL, fluorescence polarization activity-based probe; inhibition, % at 5.96 µM; 320,000 tested, 0.68% active; AID 2751; in the data active means inhibition above about 43%;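 further: 0% = enzyme with DMSO and 100% = wells lacking enzyme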
# AI-2 QS modul – modulates the Vibrio harveyi AI-2 quorum sensing system; Vibrio harveyi JMH597 AI-2 luminescence/OD600 ratio, 9 h; hits give low values; strain lacks LuxN and CqsS sensors; 0 = neutral-control median; activity change, % at 7.5 µM; 300,000 tested, 0.4% active; AID 2094; in the data active means activity change below about -75%, passing the limit was not always enough; inconclusive means no clear call, values can overlap the other calls;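 further: luminescence divided by OD600 gain over 9 h not by final OD600 alone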
# CHT PAM – allosterically activates the human high affinity choline transporter. Q9GZV3. CHT-expressing cells, membrane potential dye, choline EC20; hits give high values; LV-AA mutant CHT in HEK293 cells. B-score at 10 µM. 310,000 tested, 0.49% active. AID 488977;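 active means initial fluorescence not abnormally high and integrated response B-score, plate-corrected, over 3 SD above library mean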
# CHT block – inhibits the human high affinity choline transporter; CHT-expressing cells, membrane potential dye, choline response; hits give low values; B-score at 10 µM; 310,000 tested, 0.86% active;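 active means B-score over 3 SD under the library average, and starting fluorescence ratio not unusually high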;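 further: choline stimulus applied at its EC90 after an EC20 pre-addition; B-score computed on integrated fluorescence ratio after choline addition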
# ALR inh – blocks human ALR sulfhydryl oxidase activity | purified ALR, DTT oxidation, H2O2 HRP-luminol luminescence | inhibition, % (concentration not given with the values) | 290,000 tested, 3.8% active | AID 485317;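 active means mean replicate inhibition above about 79%, with every replicate also reaching it, limit read from the data; inconclusive means only one of the two criteria met; inactive means mean below limit and not every replicate reaching it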
# * hit, by the source's call; i = inactive; ? = inconclusive; nt = no result shown. Compounds with a hit are over-represented: about 5% of the library has one in this group of screens.
SMILES,PREPL inh,AI-2 QS modul,CHT PAM,CHT block,ALR inh
COc1ccc(CSC2=NCCN2)cc1Br,-1.6,19.8,i,i,98.9*
Cc1ccc(-c2cc(C(=O)Nc3c(C)n(C)n(-c4ccccc4)c3=O)[nH]n2)c(O)c1C,13.2,11.0,i,i,97.2*
CCN1CCCC1CN(Cc1cc2ccc(C)cc2[nH]c1=O)C(=S)Nc1ccc(F)cc1 (stereo not given),-0.5,5.9,i,i,-2.6
COc1ccc(-c2nc(CSCC(=O)N3CCc4ccccc43)c(C)o2)cc1OC,15.2,14.4,i,i,99.4*
CCN(CC)C(=O)C1c2ccccc2Oc2ccccc21,54.2*,2.5,i,i,2.7
COc1ccc(NC(=O)C(C)Sc2nnc3c4c(nc(-c5ccc(OC)cc5)n23)CC(C)(C)OC4)cc1 (stereo not given),7.0,10.1,i,i,nt
c1cncc(-c2nnc(SCc3nc4ccccc4[nH]3)o2)c1,4.6,14.7,i,i,nt
O=c1oc2ccccc2c2c1ncn2CCN1CCOCC1,-2.0,-3.0,i,i,nt
COc1ccc(N(CC(=O)Nc2cc(Cl)ccc2OC)C2=NC3CS(=O)(=O)CC3S2)cc1 (stereo not given),-9.6,16.6,i,i,25.4
COc1ccc(-c2nc(SC(CC(=O)NCc3ccccc3)c3ccc(OC)c(OC)c3)n[nH]2)cc1 (stereo not given),2.1,23.7,i,i,95.5*
Cc1ccn2c(NC(=O)c3ccco3)c(-c3ccccc3)nc2c1,1.4,8.6,i,i,39.2
Cc1ccc(NC(=S)Nc2ccc3[nH]c(=O)[nH]c3c2)cc1,-5.9,10.4,i,i,99.3*
COc1ccc(C(=O)n2cc(C(=O)c3cc(C)ccc3O)cn2)cc1,1.7,3.7,i,i,97.7*
COc1cc(C(=O)Nc2ccn(C)n2)ccc1OC(F)F,12.3,nt,nt,nt,14.8
CN(C)c1ccc(CN(Cc2ccco2)C(=O)c2ccco2)cc1,9.9,46.0,i,i,99.5*
CC(C)(C)S(=O)(=O)/C(C#N)=N/Nc1ccc(S(N)(=O)=O)cc1,-3.2,13.8,i,i,0.5
COc1ccc(C2C(C(C)=O)=C(O)C(=O)N2c2ccc(O)cc2)cc1 (stereo not given),-1.5,17.4,i,i,87.9*
Cc1sc2nc(CN3CCCCC3)nc(Cl)c2c1C,14.4,1.8,i,i,98.0*
O=C(CNC(=O)c1cccs1)OCC(=O)c1ccccc1,-1.1,9.7,i,i,-3.9
COc1ccccc1C(=O)COC(=O)C(CCSC)NC(=O)COc1ccccc1 (stereo not given),-3.0,7.4,i,i,nt
CC(C)c1ccc(S(=O)(=O)Nc2ccc(O)c(Sc3ncn[nH]3)c2)cc1,nt,4.4,i,i,98.7*
O=C(CSc1nc2ccccc2o1)Nc1nc2ccc(Br)cc2s1,12.8,25.6,i,i,98.3*
Cn1c(-c2cc(Br)ccc2O)n[nH]c1=S,4.8,7.3,i,i,98.0*
O=C(NCc1ccccn1)C(=O)NN=C1CCCCCCC1,8.2,7.5,i,i,-2.0
Cc1ccc(/C=N/NC(=O)CSc2nc3ccccc3n2C)s1,-1.7,12.2,i,i,88.6*
SMILES,PREPL inh,AI-2 QS modul,CHT PAM,CHT block,ALR inh
FC(F)(F)c1cccc(-c2nc(-c3ccncc3)no2)c1,nt,19.5,i,i,-6.5
CCOC(=O)N1CCN(C(=O)CS(=O)(=O)Cc2nc(-c3cccc(OC)c3)oc2C)CC1,3.3,5.2,i,i,-2.2
O=C(CCCC(=O)c1ccc(F)cc1)c1ccc(F)cc1,-1.4,-57.9,i,i,-6.4
CSc1ccc(NC(=O)NCCCN2CCC(Cc3ccccc3)CC2)cc1,38.3,15.2,i,i,12.6
O=C(Oc1ccc(/C=N/O)cc1)c1ccccc1,9.4,-6.2,i,i,89.1*
Nn1c(SCc2ccc(F)cc2)nnc1-c1cccnc1,10.2,-71.4,i,i,nt
O=C1CS/C(=N/N=C/c2ccco2)N1Cc1ccc(F)cc1,-9.4,-4.8,i,i,90.4*
Cc1ccc(NC(=O)CSc2nccc(=O)[nH]2)c(S(=O)(=O)N2CCOCC2)c1,-3.4,31.0,i,i,98.1*
CC(=O)Nc1ccc(NC(=O)CSc2ncc(C(=O)Nc3ccc(F)cc3)c(=O)n2C)cc1,2.4,18.9,i,i,98.5*
CC(C)OC(=O)Cn1nnc(-c2ccccc2)n1,12.3,26.6,i,i,12.9
O=C(NN1C(=O)/C(=C/c2cc([N+](=O)[O-])ccc2O)SC1=S)c1ccccc1O,-1.3,85.8,i,i,80.8*
CCN(CCCNS(=O)(=O)c1ccc2c(c1)oc(=O)n2C)c1cccc(C)c1,4.8,nt,i,i,97.5*
O=C(NC(=S)NCc1ccccc1)c1ccc2c(c1)OCO2,4.7,-2.1,i,i,9.2
CC(=O)Nc1cccc(NC(=O)CSc2ncc(C(=O)Nc3ccc(F)cc3)c(=O)n2C)c1,-30.9,22.1,i,i,98.7*
O=C(NNC(=S)NC(=O)c1ccco1)c1ccc(F)cc1,-1.3,-103.9*,i,i,97.4*
Cn1c(N)c(C(=O)COC(=O)CC2CC3CCC2C3)c(=O)n(C)c1=O (stereo not given),-0.9,-1.0,i,i,18.8
COc1ccc(CC(=O)NC(c2ccccc2)c2ccc(C)cc2)c(OC)c1 (stereo not given),1.4,17.2,i,i,-11.0
COc1cc2nc(N3CCNCC3)nc(N)c2cc1OC,7.3,20.4,i,-8.29*,-10.1
COc1ccc(C(=O)N=c2sc3ccccc3n2C)cc1OC,3.0,5.0,i,i,-2.9
COc1ccccc1-c1cc(C(F)(F)F)n2ncc(S(=O)(=O)c3ccccc3)c2n1,-5.6,11.3,i,i,-4.5
Cc1cc(Nc2nn(C)c(N)c2C#N)ccc1F,0.1,22.6,i,i,nt
O=C(O)c1nc(NCCc2ccccc2)ncc1Cl,1.8,1.0,i,i,nt
COc1cccc(-c2nc(CS(=O)(=O)CC(=O)NCC(C)c3ccccc3)c(C)o2)c1 (stereo not given),-6.9,1.1,i,i,65.3
O=C(CCCOc1ccc(Cl)cc1)NC1CCCCC1,13.6,0.7,i,i,nt
CCOc1ccc(CCNC(=O)C(O)c2ccccc2)cc1 (stereo not given),-7.6,31.0,i,i,98.9*
COc1ccc(/C=N/NC(=O)c2ccncc2)cc1CN1CCN(c2ccc(F)cc2)CC1,-56.9,24.3,i,i,98.6*
O=C(O)c1cc2cccc(S(=O)(=O)N3CCCCC3)c2cc1O,-3.2,13.4,i,i,4.3
